From PubChem
ALDH1A1 block: qHTS Assay for Inhibitors of Aldehyde Dehydrogenase 1 (ALDH1A1). AID 1030, 2008. Purified ALDH1A1, NADH fluorescence, propionaldehyde substrate. Potency, µM (highest dose often 75.3 µM), inactives show top-dose activity, negative = inhibition, most hits filed as inhibitors. actives 7.3% (n = 220,000);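 further: potency means the concentration at half of the fitted maximal effect; plate controls were no enzyme wells and a reference inhibitor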
IMPase inh: qHTS Assay for Identifying the Cell-Membrane Permeable IMPase Inhibitors; CHO-M1 cells, IP1 accumulation, HTRF TR-FRET ratio; 120,000 tested, under 10 active; Inositol monophosphatase 1 (Rattus norvegicus), P97697; inhibition (IP1 accumulation), % at 46.1 µM; active means well fitted curve in the direction sought with a large enough effect in the signal ratio, not every such curve was filed as active; inconclusive means small, poorly fitted or top-dose-only effect, or a change in a side signal; inactive means no such curve, though single readings can be large or run the other way; the % refers to the signal ratio;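 further: cells stimulated with carbachol in lithium chloride buffer; plate controls were DMSO basal wells for no effect and reference inhibitor wells for full effect; higher means more IMPase inhibition seen as more IP1 and lower FRET ratio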
Target sequence (P97697 whole entry, looked up): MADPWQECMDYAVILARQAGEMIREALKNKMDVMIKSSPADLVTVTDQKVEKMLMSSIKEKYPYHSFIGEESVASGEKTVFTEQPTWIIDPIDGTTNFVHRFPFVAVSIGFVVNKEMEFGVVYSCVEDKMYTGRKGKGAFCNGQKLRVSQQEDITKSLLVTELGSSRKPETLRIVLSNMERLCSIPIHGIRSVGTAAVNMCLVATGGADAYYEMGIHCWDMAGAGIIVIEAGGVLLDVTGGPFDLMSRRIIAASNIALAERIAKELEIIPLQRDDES
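In this qHTS, compounds (final up to 46 uM) act on CHO-M1 cells that are then activated through the M1 receptor with carbachol, in pH 7.4 buffer containing 50 mM LiCl, for 30 min. IP1 accumulation is quantified by the IP-One immunoassay.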
HPGD inh: qHTS Assay for Inhibitors of HPGD (15-Hydroxyprostaglandin Dehydrogenase); 15-hydroxyprostaglandin dehydrogenase [NAD(+)] (Homo sapiens), P15428; purified HPGD, NADH fluorescence kinetic, PGE2 substrate; Potency, µM, for inactives: at the top dose activity change, negative = inhibition, most hits filed as inhibitors; actives 4.3% (n = 150,000); AID 894, 2007; further: potency means the concentration at half of the fitted maximal effect
Target sequence (P15428 whole entry, looked up): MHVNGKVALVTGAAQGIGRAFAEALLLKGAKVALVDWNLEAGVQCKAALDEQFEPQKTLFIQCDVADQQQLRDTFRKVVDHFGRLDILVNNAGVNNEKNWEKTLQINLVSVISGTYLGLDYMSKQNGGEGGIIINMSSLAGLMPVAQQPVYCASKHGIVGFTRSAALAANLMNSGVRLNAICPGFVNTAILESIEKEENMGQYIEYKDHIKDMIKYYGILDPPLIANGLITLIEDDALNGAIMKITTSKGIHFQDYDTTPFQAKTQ
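20 nM HPGD preincubated 15 min at room temperature with compound in 50 mM Tris-HCl pH 8, 0.01% Tween 20. Started with 1 mM NAD+ and 30 uM prostaglandin E2; NADH fluorescence (360/450 nm) read 5 times over 30-s intervals, last minus first.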
Numbers without * were called inactive; u = inconclusive; x = no result shown; ! = a repeat was not active; [ ] = remark or other dose. Most compounds without a hit are left out; they make up all but 9% or so of the library. Unless noted, the call rests on the fitted dose curve; in most records, active means well fitted inhibition curve with a large enough effect (not every such curve was filed as active); inconclusive means small, poorly fitted or top-dose-only effect, or another doubt; inactive means no such curve, though single readings can be large or run the other way. Unless noted, on the % scale 0 is the no-effect control and ±100 the full control effect.

SMILES	ALDH1A1 block	IMPase inh	HPGD inh
O=C1NO[C@H]2[C@@H]1CN[C@@H]2C(=O)O	-13%	x	-17%
CCCCCCCC(=O)Cl	u	x	-9%
O=C(CNC(=O)c1ccccc1)Nc1ccc(Br)cc1C(=O)c1ccccc1	-5%	9	-14%
OCCN(CCO)CCO	5%	x	-2%
O=C1C=Cc2ccccc2C1=O	14µM*	x	7.9µM*
O=C(NCc1ccccn1)c1ccccc1Cl	u	-4	6.3µM*
O=c1[nH]c(=O)n(-c2ccccc2)c(O)c1/C=C1/C(c2ccccc2)=Nc2ccccc21	u	x	25µM*
CN1CCC(O)(c2ccccc2)C(C(=O)c2ccccc2)C1 (stereo not given)	0.14µM*	11	-4%
Cc1ccc(NC(=[OH+])c2cc3ccccc3cc2O)c(C)c1.Cc1ccc(NC(=[OH+])c2cc3ccccc3cc2O)c(C)c1.[Ni]	-20%[13.5 µM]	x	1.8µM*
O=C(c1ccccc1F)c1cn(Cc2ccc(F)cc2)c2ccccc12	u	x	-9%
CN1CCN(c2ccc([N+](=O)[O-])c(NCc3ccco3)c2)CC1	3%	x	-19%
N[C@@H](Cc1cc(I)c(O)c(I)c1)C(=O)O	11µM*!	x	-8%
COc1cc(OC2CCN(C(C)=O)CC2)ccc1C(=O)N1CCC(N2C(=O)OCc3ccccc32)CC1	u	x	-6%
O=C(Nc1ccccc1)N1CC[C@@]2(CCCNC2)C1	-3%	x	-2%
C[C@]12CCC3C(CC[C@]4(O)C[C@@H](O)CC[C@]34C=O)[C@@]1(O)CC[C@@H]2C1=CC(=O)OC1 (stereo not given in full)	-9%	-2	-2%
COc1ccc(-n2c(/C=C/c3ccc4c(c3)OCO4)nc3ccccc3c2=O)cc1	u	x	398%
CN1CC[C@@]2(CCCN(C(=O)c3ccncc3)C2)C1	8%	x	-1%
C=CCN1C(=O)NC(=O)/C(=C\c2ccc(-c3ccccc3[N+](=O)[O-])o2)C1=O	22µM*	x	x
CN1C(=O)N(C)C(=O)C2(Cc3cc([N+](=O)[O-])ccc3N(C)C2c2ccccc2)C1=O (stereo not given)	-10%	3	-3%
CC(C)(C)NCC(O)c1ccccc1Cl (stereo not given)	-5%	x	-12%
CCCCCC1C(=O)O[C@H](C)[C@@H](NC(=O)c2cccc(NC=O)c2O)C(=O)OC(C)C1OC(=O)CC(C)C (stereo not given in full)	6%	x	u
CC1(C)N([O-])[N+](=O)C1(C)Br (stereo not given)	11µM*	x	32µM*
COc1ccc(CNC(=O)/C=C\c2ccc3[nH]cc(CCN(C)C)c3c2)cc1	-2%	12	-14%
CC(Cl)CCl (stereo not given)	4%	x	-1%
CC1(C)C(O)CC(=O)[C@]2(C)C1CC(=O)[C@]1(C)C2CC[C@@]2(C)C(c3ccoc3)OC(=O)C3O[C@@]321 (stereo not given in full)	1%	x	-13%
SMILES	ALDH1A1 block	IMPase inh	HPGD inh
C=Cc1ccc(Cn2c(C(=O)O)c(C=O)c3ccccc32)cc1	-6%	x	x
CC(=O)c1cccc(NC2=NCC(C)S2)c1 (stereo not given)	-6%	1	14µM*
CN[C@@H](C)[C@H]1CC[C@@H](N)[C@@H](O[C@@H]2[C@@H](O)[C@@H](O[C@H]3OC[C@@](C)(O)[C@@H](NC)[C@@H]3O)[C@H](N)C[C@@H]2N)O1 (tested in a mixture with another compound)	11%[20.9 µM]	x	-2%
O=C(Oc1ccccc1)N1CCC[C@@]2(CCN(Cc3cc(C(F)(F)F)cc(C(F)(F)F)c3)C2)C1	1%	x	1%
COc1ccc(OCC(=O)N2CCN(Cc3ccc4c(c3)OCO4)CC2)cc1	1%	x	x
CCOc1ccc(CN(CCc2ccc3c(c2)OCO3)Cc2cccc(C)c2)cc1	x	12	x
Cc1cc(NC(=O)CCl)on1	3.5µM*	x	x
Oc1ccc([C@H](O)C2CCCCN2)cc1O (stereo not given in full)	5%[13.5 µM]	x	1%
CCOP(=S)(OCC)Oc1cc(C)nc(C(C)C)n1	u	x	-2%
c1nc(N2CC2)c2cnn([C@@H]3CCCCO3)c2n1	2%[13.5 µM]	x	-7%
CC(=O)c1cn(Cc2ccccc2C#N)c2ccccc12	25µM*	x	x
Cc1ccnc(-n2c(C)cc(C=C3C(=O)N(C)C(=S)N(C)C3=O)c2C)c1	u	5	32µM*
CCOP(=S)(OCC)SCC(=O)NC(C)(CC)C(=O)O (stereo not given)	5%	3	-8%
COc1ccc2c3c([nH]c2c1)C(C)=NCC3	u	-4	u
CC1(C)C(O)CC(O)[C@]2(C)C1CC(O)[C@]1(C)C2CC[C@@]2(C)C(c3ccoc3)CC3OC312 (stereo not given in full)	u	x	-18%
CN(C)C1C(=O)C(C(N)=O)C(=O)C2(O)C(=O)C3C(=O)c4c(O)cccc4C(C)(O)C3C(O)C12 (stereo not given)	-10%	x	u
COc1ccc(CN2CCN(Cc3ccccc3)CC2)c(OC)c1	2%	6	-12%
COc1ccccc1N1CCN(Cc2ccccc2Cl)CC1	-2%	6	-2%
COc1cc(C(C#N)N2CCOCC2)ccc1O (stereo not given)	14µM*	9	x
N[C@H](CP(=O)(O)O)C(=O)O	-2%	u	-3%
O=C1C=C2C=C[C@@H]3C[C@@]2(O1)[C@H]1CCCCN31	-7%	-1	0%
COC(=O)[C@@]1(OC)C[C@@H]2O[C@@]1(C)n1c3ccccc3c3c4c(c5c6ccccc6n2c5c31)C(=O)N(C)C4	5%[13.5 µM]	x	-25%
Fc1ccc(C2=CCN(C(c3ccc(Cl)cc3)c3nnnn3Cc3ccccc3)CC2)cc1 (stereo not given)	u	x	-11%
Cc1cc(C)c(Cn2c(C(=O)O)c(C=O)c3ccccc32)c(C)c1	14µM*	x	x
CC1CN(c2ccc([N+](=O)[O-])cc2Cl)CCN1 (stereo not given)	16µM*	x	x
c1ccc2c(c1)OC[C@@H](C1=NCCN1)O2	-8%	5	1%
O=c1[nH]c(=O)n(Cc2ccco2)c(O)c1C=NC1CC1	14µM*	5	-25%
